Most compounds without a hit are left out; they make up all but 7.4% or so of the library.
FLuc counter: inhibits or activates purified firefly luciferase, miR-21 counter-screen; P08659; purified FLuc, Km substrates, luminescence inhibition; Potency, µM (highest dose often 57.5 µM), without a hit: at the top dose activity change, negative = inhibition, usual class: inhibitors; 360,000 compounds, 6.9% hits; AID 588342;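 note: plate controls were vehicle for no effect and reference inhibitor for full effect; nearly all actives have a fitted effect of over 55% in size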
Target sequence (P08659 whole entry, looked up): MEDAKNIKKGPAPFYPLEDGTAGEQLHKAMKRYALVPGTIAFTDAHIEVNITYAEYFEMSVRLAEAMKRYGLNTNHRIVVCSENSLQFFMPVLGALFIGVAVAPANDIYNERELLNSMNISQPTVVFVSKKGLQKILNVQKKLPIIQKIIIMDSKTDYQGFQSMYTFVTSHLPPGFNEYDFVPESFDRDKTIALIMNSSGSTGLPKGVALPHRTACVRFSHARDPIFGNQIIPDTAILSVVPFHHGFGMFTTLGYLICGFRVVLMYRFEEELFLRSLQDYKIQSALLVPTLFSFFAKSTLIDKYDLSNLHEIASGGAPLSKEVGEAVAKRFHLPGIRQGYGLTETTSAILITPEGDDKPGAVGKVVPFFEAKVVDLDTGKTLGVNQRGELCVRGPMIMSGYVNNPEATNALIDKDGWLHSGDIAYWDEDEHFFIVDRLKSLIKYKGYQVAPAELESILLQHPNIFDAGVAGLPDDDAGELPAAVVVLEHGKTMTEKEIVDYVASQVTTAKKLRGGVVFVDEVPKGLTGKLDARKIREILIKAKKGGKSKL
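Purified P. pyralis luciferase, 10 nM final, with Km-level 10 uM D-luciferin and 10 uM ATP in 50 mM Tris acetate pH 7.5, 10 mM Mg acetate, 0.01% Tween-20, 0.05% BSA; 6-point qHTS titration about 60 µM downward; luminescence read.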
SMN2 splice up: enhancers of SMN2 splice variant expression; 210,000 compounds, 2.8% hits; Potency, µM (top dose mostly 46.1 µM), without a hit: top-dose activity change, positive = activation, hits mostly activators; AID 1458; HEK293 SMN2-luciferase splicing reporter, luminescence, 30-36 h; note: % of control where 0% means no effect; nearly all actives have a fitted effect of over 55% in size
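HEK293 cells carry an SMN2 minigene-luciferase reporter in which exon 7 inclusion puts luciferase in frame. Cells were seeded at 2000 cells/well, attached for 10-12 hours, then exposed to compounds for 30-36 hours at 37C before ONE-Glo luminescence.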
Rab9 prom act: Rab9 promoter activation; Huh7 Rab9 promoter-luciferase reporter, luminescence, 24 h; Potency, µM (titrated, usually from 9.22 µM), for the others: at the top dose activation, negative = inhibition, hits mostly activators; 320,000 compounds, 2.8% hits; note: % of control where 0% means no effect; nearly all actives have a fitted effect of over 60% in size
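Promoter activation is measured as luciferase luminescence in Huh7 cells stably transfected with a Rab9 promoter–luciferase construct, following 24 h compound exposure at 37 °C and 10 min reagent incubation at ambient temperature.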
p53 reactivation: re-activators of mutant p53 | 320,000 compounds, 0.063% hits | H1299 p53-A138V BP100-luciferase reporter, luminescence, 24 h | Potency, µM (highest dose often 92.2 µM), inactives show at the top dose activity change, positive = activation, usual class: activators; note: % of control where 0% means no effect; nearly all actives have a fitted effect of over 45% in size
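H1299 (p53-null), stable ts p53-A138V + BP100-Luc; 1000 cells/well, Opti-MEM/10% FBS; cpd 4 pt, 1:5; 24 h, 37 deg C, 5% CO2; detection reagent 10 min RT; luminescence.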
ELG1 genotoxic: genotoxicity induction in ELG1-luciferase HEK293T cells. AID 504466. HEK293T ELG1-luciferase reporter, luminescence, 16 h. Potency, µM (titrated, usually from 46 µM), without a hit: top-dose activity change, positive = activation, actives largely listed as activators. 330,000 compounds, 1.3% hits; note: % of control where 0% means no effect; nearly all actives have a fitted effect of over 60% in size
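Genotoxicity was scored as increased ELG1-luciferase reporter signal, measured by ONE-Glo luminescence (30 min, room temperature). Compound or vehicle exposure of the HEK293T reporter cells lasted 16 hr at 37°C.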
NPC1 prom act: activators of NPC1 promoter; 320,000 compounds, 2.4% hits; Potency, µM (doses to about 9.22 µM), for the others: at the top dose activation, actives largely listed as activators; Huh7 NPC1 promoter luciferase reporter, 24 h; AID 485313; note: % of control where 0% means no effect; nearly all actives have a fitted effect of over 60% in size
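Luciferase expression driven by the NPC1 promoter was measured in stably transfected Huh7 cells after a 24 h compound incubation, using a luciferase reagent and a luminescence read.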
* hit, by the source's call; u = inconclusive; x = no result given; [ ] = another dose, or the depositor's remark. Calls come from the whole dose curve; as a rule, active = well fitted curve in the direction sought with a large enough effect; inconclusive = small, poorly fitted or top-dose-only effect, or another doubt; inactive = no such curve, though single readings can be large; an effect the other way counts as inactive or inconclusive. Potency is the fitted concentration of half-maximal effect.

SMILES	FLuc counter	SMN2 splice up	Rab9 prom act	p53 reactivation	ELG1 genotoxic	NPC1 prom act
Cc1c(Cl)ccc2sc(NC(=O)c3ccc(S(=O)(=O)N4CCCC4)cc3)nc12	3%	x	x	x	x	x
Cc1ccc(NC(=O)c2ccc(CSc3nnc(-c4ccncc4)n3C)cc2)c(C)c1	u	-4%	0%	-3%	-1%	-3%
CCCOc1ccc(-c2cnc(N)s2)cc1	11µM*	18µM*	3.2µM*	u	u	u
O=C1c2ccccc2NC(c2ccc(-c3cccs3)o2)N1O (stereo not given)	12µM*	x	1%	u	u	10%
Cc1ccc(-n2ncc3c(N4CCCCCC4)ncnc32)cc1C	0.27µM*	x	x	x	x	x
COc1ccc(OC)c(NC(=O)c2nc(SCc3ccc(F)cc3)ncc2Cl)c1	-1%	5%	x	x	x	x
CCC(Sc1nnc(C)n2c1cc1sccc12)C(=O)Nc1ccccc1F (stereo not given)	-1%	x	x	x	x	x
COc1ccc(-c2[nH]c(-c3ccccc3)nc2SCC(=O)Nc2ccc3c(c2)OCCO3)cc1	-4%	-1%	x	x	x	x
Brc1ccccc1/C=N/Nc1ccc2ccccc2n1	2.1µM*	7.9µM*	4.5µM*	u	u	3.5µM*
CCOc1ccc(-c2cc(C(=O)NCCCn3ccnc3)c3ccccc3n2)cc1	6µM*	21%	19%	4%	-8%	11%
O=C(NCc1ccc(Cl)cc1)c1ccc2c(c1)N(Cc1ccccc1F)C(=O)c1ccccc1S2=O (stereo not given)	0%	4%	x	x	x	x
CCOC(=O)c1c(N)sc(C(=O)Nc2ccc3c(c2)OCO3)c1C	0.43µM*	-43%	0.1µM*	x	0.37µM*	0.32µM*
CC1CCCN(c2ncnc3c2cnn3-c2ccc(F)cc2)C1 (stereo not given)	0.17µM*	x	x	x	x	x
Cc1ccc(NC(=O)C(=O)Nc2ccccn2)cc1	0.54µM*	1.6µM*	0.32µM*	13%	u	u
COc1ccc(NC(=O)CSc2n[nH]c(-c3ccccc3)n2)cc1S(N)(=O)=O	12µM*	x	2%	-2%	2%	-5%
COc1ccc2sc(N(Cc3cccnc3)C(=O)C3CCCCC3)nc2c1	1%	x	x	x	x	x
O=C(COC(=O)c1cccs1)c1ccc2c(c1)OCCO2	0.076µM*	-10%	0.32µM*	18%	10µM*	1.6µM*
O=C(Oc1ccccc1)N1CCC2(CC1)CCN(c1ccccc1)CC2	x	-45%	x	x	x	x
COc1ccc(-c2ccnc3c2c(=O)n(C)c(=O)n3C)cc1OC	-1%	-10%	x	x	x	x
O=C(CSc1nnc(NC(=O)c2cccc(F)c2)s1)NC1CC1	15µM*	x	5%	17%	21%	20%
O=C(Cn1c(=O)oc2ccccc21)NCc1cccc(Cl)c1	1%	12%	x	x	x	x
Clc1ccc(-n2ncc3c(NCC4CCCO4)ncnc32)cc1 (stereo not given)	1.7µM*	5µM*	0.45µM*	u	u	0.63µM*
O=C(NCc1cccnc1)Nc1cccc(Cl)c1	-2%	x	15%	8%	8%	11%
Cc1cc(C(=O)NNC(=O)c2ccc(C)s2)c(C)o1	0%	x	-3%	9%	0%	5%
N#CCc1nc2ccc(S(=O)(=O)N3CCOCC3)cc2s1	6%	x	0%	-4%	-4%	-1%
SMILES	FLuc counter	SMN2 splice up	Rab9 prom act	p53 reactivation	ELG1 genotoxic	NPC1 prom act
COc1cc(CN(C(=O)COc2ccc(C)c(C)c2)c2ccccn2)cc(OC)c1OC	-9%	x	x	x	x	x
O=C(O)CC(CC(=O)O)C(=O)O	x	-16%[9.22 µM]	x	x	x	x
CCCCCOC(=O)CSc1nc2sc3c(c2c(=O)n1-c1ccccc1)CC(C)(CC)OC3 (stereo not given)	-9%	-10%	x	x	x	x
COC(=O)N1CCC2(CCN(C(=O)NC(C)C)CC2)CC1	x	-4%	x	x	x	x
O=S(=O)(NCCc1csc2nc(-c3ccc(F)cc3)nn12)c1ccc(Br)cc1	3%	x	x	x	x	x
COC(=O)Cn1nnc(-c2cccc(OC)c2)n1	27µM*	-11%	-4%	-2%	0%	-6%
CCc1ccc(/C=C2\SC(=S)N(CCCC(=O)Nc3ccccn3)C2=O)cc1	15µM*	-57%	-20%	-9%	-1%	-21%
CC1CCN(CCc2nc3cc(NC(=O)Nc4ccccc4)ccc3n2C)CC1	17µM*	23%	u	u	u	u
Cc1ccc(/C=N/Nc2nnc(Cl)c3ccccc23)cc1	0.6µM*	4.5µM*	u	u	2.3µM*	u
CC(C)CCNC(=O)CN(C(=O)CCC(=O)Nc1nccs1)c1ccc2c(c1)OCCO2	u	x	2%	22%	21µM*	1%
O=C(NCCS(=O)(=O)NCCc1ccccc1)c1ccc2c(c1)OCO2	12µM*	x	3.2µM*	7%	2.1µM*	4.5µM*
Cc1ccc(C)c(N2CCN(C(=O)c3ccc(CS(=O)Cc4cccc(Cl)c4)o3)CC2)c1 (stereo not given)	0%	x	-4%	-4%	-13%	-2%
CCCCCCOc1ccc(/C(N)=N/O)cc1	12µM*	26%	1.6µM*	21%	u	2.5µM*
COc1cccc(C(=O)Nc2ccc3nc(SCc4ccc(C)cc4)sc3c2)c1	0%	x	x	x	x	x
Nc1ccc(N=Nc2ccc(-c3ccc(O)cc3)cc2)c2ccc(S(=O)(=O)O)cc12	x	2%[9.22 µM]	x	x	x	x
O=C(/C=C/c1ccccc1)NCCC1=CCCCC1	9.5µM*	11µM*	2.8µM*	x	u	u
CN(C(=O)c1ccncc1)c1nnc(-c2ccccn2)s1	17µM*	u	u	u	u	23%
Cc1nc2c(C(=O)NCCCN(CC(C)C)CC(C)C)cnn2c(C)c1Cc1c(F)cccc1Cl	-1%	x	x	x	x	x
O=C(CNC(=O)c1ccccc1F)Nc1ccc2c(c1)CCC2	-19%	x	u	u	u	u
O=C(Nc1ccc(N2CCCCCC2)cc1)c1ccccc1Cl	11µM*	14µM*	u	27%	u	21%
O=C(CSc1ccccn1)Nc1ccc2ccccc2c1	4.8µM*	x	2.8µM*	13%	u	3.5µM*
Cc1ccc(Cl)c(OCC(=O)Nc2ccc3c(c2)OCCO3)c1	1.9µM*	18µM*	1.4µM*	6%	14%	2.8µM*
